Eight molecules from PubChem BioAssay (NCATS) can be followed below.

Inconclusive results are not listed. Active and inactive are the calls of the source. Unless noted, the call rests on the fitted dose curve; in most records, active means well fitted curve in the direction sought with a large enough effect; inconclusive means small, poorly fitted or top-dose-only effect, or another doubt; inactive means no such curve, though single readings can be large; an effect the other way counts as inactive or inconclusive.

Assay [1] concerns the target Methanococcus maripaludis chaperonin (MmCpn) (UniProt Q6LX38). The assay is described as follows: High-Throughput Screening for Modulators of Cytosolic Chaperonin Activity: MmCpn Primary Screen (AID 488978).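 Further: 50 nM MmCpn enzyme hydrolysing 30 µM ATP at 37 °C; 0% is about no effect.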 In short, it runs like this: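 Steps: chaperonin 50 nM final; add compound, 5 min RT; start with ATP, 30 uM final; hold 10 min at 37C; add ADP Transcreener HTRF reagent, 5 min; read ex 320, em 590 and 665 nm.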

In assay [2] the target is Transient receptor potential cation channel subfamily V member 1 (Homo sapiens) (UniProt Q8NER1). Put plainly: HTS Assay for Compounds that Act as Enhancers of the Vanilloid Receptor 1 (AID 488979). Further: 0% is about no effect. In short, it runs like this: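 TRPV1 cells loaded with Fluo-8 calcium dye; compound added and Ca2+ signal (ex 480/em 520 nm) followed 3 min, then capsaicin at EC20 added and read 2 more min to detect enhancement.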

Assay [3] has as its target Thyrotropin receptor (Homo sapiens) (UniProt P16473). Put plainly: qHTS Assay for Antagonists of the Thyroid Stimulating Hormone Receptor (AID 488980). Further: series mostly up to about 58 µM; 0% is about no effect. In short, it runs like this:
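Readout is cAMP by HTRF competition between cellular cAMP and cAMP-d2 for a cryptate-labelled antibody. Antagonism was assessed in TSHR-transfected HEK293 cells stimulated with 4 nM TSH (EC80, final) in the presence of RO 20-1724.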

Assay [4] deals with D(1A) dopamine receptor (Homo sapiens) (UniProt P21728). Put plainly: HTS Assay for Allosteric Agonists of the Human D1 Dopamine Receptor: Primary Screen for Agonists (AID 488981). Further: 0% is about no effect. In short, it runs like this:
(§1)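 Tetracycline-induced HEK293 Trex D1 cells with forced coupling to calcium, loaded with no-wash calcium dye; kinetic fluorescence read 180 s after compound addition for agonism, then a further 180 s after an EC20 dopamine challenge for potentiation.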

The target is the same in assay [5]. Put plainly: HTS Assay for Allosteric Agonists of the Human D1 Dopamine Receptor: Primary Screen for Potentiators (AID 488982). Further: 0% is about no effect. In short, it runs like this: as §1
The target is the same in assay [6]. Put plainly: HTS Assay for Allosteric Agonists of the Human D1 Dopamine Receptor: Primary Screen for Antagonists (AID 488983).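 Further: calcium flux response to an EC80 dopamine challenge measured with no-wash dye; on the % scale 0 is the no-effect control and ±100 the full control effect; nearly all actives have a fitted effect of over 65% in size.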 In short, it runs like this: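 Tetracycline-induced HEK293 T-REx D1 line, force-coupled to calcium flux, read with no-wash calcium dye. Compound added after 10 s baseline, read 180 s for agonism, then EC80 dopamine added and read a further 180 s.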

The target in assay [7] is ATP-dependent 6-phosphofructokinase (Trypanosoma brucei brucei) (UniProt O15648). The assay is described as follows: qHTS Assay to Find Inhibitors of T. brucei phosphofructokinase: hit validation (AID 492961).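 Further: luminescence reports ADP formed as PFK phosphorylates fructose-6-phosphate with ATP; series mostly up to about 51 µM; on the % scale 0 is the no-effect control and ±100 the full control effect.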 In short, it runs like this:
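Inhibition of parasite PFK is measured as reduced ADP formation, quantified via luciferase after ATP depletion. Assay used 0.1 mM ATP, 0.5 mM F6P, 1.25 nM enzyme, 45 min incubation.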

A short description of assay [8]: Validation screen for small molecules that induce genotoxicity in human embryonic kidney (HEK293T) cells expressing luciferase-tagged ELG1 (AID 493106). Further: 0% is about no effect. In short, it runs like this: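 HEK293T cells expressing luciferase-tagged ELG1, 2,000 cells/well, exposed to compound 16 hr at 37 °C, 5% CO2. Luciferase read after ONE-Glo, 30 min at room temperature; increased signal indicates genetic stress.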

Assay [9] has as its target ATPase family AAA domain-containing protein 5 (Homo sapiens) (UniProt Q96QE3). Put plainly: Validation screen for small molecules that inhibit ELG1-dependent DNA repair in human embryonic kidney (HEK293T) cells expressing luciferase-tagged ELG1 (AID 493107).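 Further: cells co-treated with the DNA-damaging agent 5-fluorouridine alongside compound; series mostly up to about 46 µM; on the % scale 0 is the no-effect control and ±100 the full control effect; inhibitors lower the ELG1-luciferase luminescence signal; nearly all actives have a fitted effect of over 70% in size.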 In short, it runs like this:
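HEK293T cells expressing luciferase-tagged ELG1, 2,000 per well, treated with 5-fluorouridine plus compound for 16 h at 37 C. ONE-Glo luminescence after 30 min at room temperature reports ELG1 reporter level.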

Assay [10] concerns the target Thyrotropin-releasing hormone receptor (Homo sapiens) (UniProt P34981). Put plainly: qHTS for Small Molecule Agonists and Allosteric Enhancers of Human TRH Receptor: Validation Screen for Agonists (AID 493127;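 active means calcium activation more than 3 SD above the typical response in the agonist read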; further: 0% is about no effect). As to conditions: TRH receptor agonist cell assay; at 2 µM; stronger effect = higher value. In short, it runs like this:
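TRHR cells loaded with fluo-8 calcium dye; FDSS kinetic fluorescence (Ex 480/Em 530) read at 1 s/cycle after 23 nL compound addition. Agonist-mode calcium response recorded before the 10 nM TRH (EC20) addition.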
A general note: qHTS replaces the single test concentration by a dilution series.

The nature of assay [11]: qHTS for Inhibitors of Cell Surface uPA Generation: Validation Assay (AID 493164). Further: 0% is about no effect. In short, it runs like this:
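RAW 264.7 cells (4000/well) were plated overnight, then exposed for 18 h at 37 C, 5% CO2 to compounds in a 7-point 1:5 titration (2.45 nM–38.3 uM final). Intracellular ATP was read by ATP-Lite luminescence.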

Assay [12] concerns the target Galactokinase (Homo sapiens) (UniProt P51570). Put plainly: qHTS Validation Assay for Inhibitors of Human Galactokinase (GALK) (AID 493189). Further: 0% is about no effect. In short, it runs like this: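 5 nM GALK / 100 uM galactose / 35 uM ATP, 20 mM HEPES pH8.0, 5 mM MgCl2, 60 mM NaCl, 1 mM DTT, 0.01% BSA (final). RT 1 h; Kinase-Glo Plus luminescence.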
The nature of assay [13]: Validation screen for small molecules that induce DNA re-replication in SW480 colon adenocarcinoma cells (AID 504364). Further: 0% is about no effect. In short, it runs like this:
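SW480 cells (250/well) exposed 48 h at 37 C, 5% CO2, then Hoechst-stained 40 min. Nuclear DNA content imaged by fluorescence scanning (405 nm excitation, 500-530 nm emission); re-replication scored as increased nuclei with elevated intensity.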

Assay [14] addresses Peptidyl-prolyl cis-trans isomerase NIMA-interacting 1 (Homo sapiens) (UniProt Q13526). Put plainly: qHTS Validation Assay to Find Inhibitors of Pin1 (AID 504536; active means well fitted inhibition curve with a large enough effect in the polarisation, with a control signal flat, not every such curve was filed as active; the % refers to the polarisation;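 further: 0% = full Pin1 enzyme wells and -100% = no-enzyme wells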). In short, it runs like this: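 Fluorescence polarization competition: compounds (titration) displace HiFluor-488-labeled Pin1-1b peptide from Pin1 (0.3 uM final) in pH 7.5 HEPES buffer with DTT, 10 min at room temperature; %Activity normalized to no-enzyme wells, curves fitted.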

Assay [15] has as its target Phosphoglycerate kinase, glycosomal (Trypanosoma brucei brucei) (UniProt P07378). Put plainly: qHTS Validation Assay to Find Inhibitors of Phosphoglycerate Kinase (AID 504547).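 Further: control wells lack PGK and mark full inhibition.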 In short, it runs like this: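 PGK activity was coupled to GAPDH (100nM final), which generates the unstable substrate 1,3-bisphosphoglycerate in-well. Reactions ran 60 minutes at room temperature in 100mM TEA pH 7.6, 5mM MgCl2, 0.01% Tween-20, then Kinase-Glo Plus luminescence was read.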

Assay [16] concerns the target phosphoglycerate mutase (Leishmania major) (UniProt Q4Q090). Put plainly: qHTS Validation Assay to Find Inhibitors of Phosphoglycerate Mutase (AID 504548).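 Further: end-point luminescence from Kinase-GloPlus after the PGAM reaction; series mostly up to about 58 µM; on the % scale 0 is the no-effect control and ±100 the full control effect.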 In short, it runs like this: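 L. major PGAM (1.25nM final) was added to substrate buffer and pinned compound, incubated 45 minutes at room temperature, then Kinase-GloPlus added; luminescence read after 10 minutes. Buffer: 100 mM TEA pH 7.6, 5 mM MgCl2, 0.01% Tween-20.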

For assay [17], the target named is Ubiquitin carboxyl-terminal hydrolase 1 (Homo sapiens) (UniProt O94782). Put plainly: Inhibitors of USP1/UAF1: Pilot qHTS (AID 504865). Further: nearly all actives have a fitted effect of over 35% in size. Further: potency means the concentration at half of the fitted maximal effect. In short, it runs like this: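 In 50mM HEPES pH 7.8 containing 0.5mM EDTA, 1mM TCEP, 0.1 mg/ml BSA and 0.01% Tween-20, 1nM USP1/UAF1 is exposed to compound for 15 min, then Ub-Rho (150nM final) is added and fluorescence is read over time.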

Assay [18] is described as follows: qHTS for Inhibitors of ATXN expression: Validation of Cytotoxic Assay (AID 588349). Further: on the % scale 0 is the no-effect control and ±100 the full control effect. In short, it runs like this:
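HEK293 cells treated with titrated compound for 72 hr at 37 degrees C; viability read as intracellular ATP by CellTiter Glo luminescence.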

Assay [19] in a line: Nrf2 qHTS screen for inhibitors: Validation (AID 493153; active means well fitted inhibition curve with a large enough effect in the main read-out, with a control signal flat, not every such curve was filed as active). As to conditions: viability change: measured here: cytotoxicity max response. In short, it runs like this: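 A549 cells carrying ARE-firefly luciferase reporter, 5000 cells/well in 5% FBS OPTI-MEM, treated with compound over a concentration series for 18-24 h at 37 C. Luciferase luminescence gave Nrf2 activity; CellTiter-Fluor fluorescence gave viability.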

Assay [20] deals with DNA dC->dU-editing enzyme APOBEC-3G (Homo sapiens) (UniProt Q9HC16). The assay is described as follows: qHTS for inhibitors of Vif-A3G interactions: Validation (AID 588379). Further: 0% is about no effect. In short, it runs like this: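 HeLa cells stably expressing Vif and A3G-eYFP, 700 cells/well, incubated overnight at 37 deg C, then exposed to compound overnight at 37 deg C. Inhibition of Vif-mediated degradation read as increased yellow fluorescence (Ex 488/Em 500-530) by laser-scanning cytometry.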
DNA dC->dU-editing enzyme APOBEC-3G (Homo sapiens), sequence (Q9HC16 whole entry, looked up): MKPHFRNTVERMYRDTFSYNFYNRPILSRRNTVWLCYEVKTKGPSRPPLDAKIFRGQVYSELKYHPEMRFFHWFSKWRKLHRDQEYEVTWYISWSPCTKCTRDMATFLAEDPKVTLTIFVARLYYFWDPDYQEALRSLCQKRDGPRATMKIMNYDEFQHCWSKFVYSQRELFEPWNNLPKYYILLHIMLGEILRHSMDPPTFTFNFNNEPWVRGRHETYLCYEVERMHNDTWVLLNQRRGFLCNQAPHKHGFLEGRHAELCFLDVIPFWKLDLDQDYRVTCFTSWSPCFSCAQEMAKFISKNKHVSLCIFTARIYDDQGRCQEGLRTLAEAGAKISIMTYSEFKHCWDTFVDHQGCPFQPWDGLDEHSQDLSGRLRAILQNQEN

ATP-dependent 6-phosphofructokinase (Trypanosoma brucei brucei), sequence (O15648 whole entry, looked up): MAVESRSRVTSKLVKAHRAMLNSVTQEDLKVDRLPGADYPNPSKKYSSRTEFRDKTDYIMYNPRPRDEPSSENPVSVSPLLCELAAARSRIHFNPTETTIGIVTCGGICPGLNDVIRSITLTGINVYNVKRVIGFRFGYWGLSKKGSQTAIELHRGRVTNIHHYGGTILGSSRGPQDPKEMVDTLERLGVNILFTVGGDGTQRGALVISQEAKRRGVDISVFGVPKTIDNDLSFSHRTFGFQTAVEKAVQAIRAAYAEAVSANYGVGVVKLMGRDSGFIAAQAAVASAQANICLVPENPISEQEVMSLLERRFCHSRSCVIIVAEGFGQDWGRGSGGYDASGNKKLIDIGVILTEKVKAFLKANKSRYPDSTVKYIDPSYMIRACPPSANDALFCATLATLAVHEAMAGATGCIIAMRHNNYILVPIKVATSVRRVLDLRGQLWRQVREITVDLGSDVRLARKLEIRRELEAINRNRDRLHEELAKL
Methanococcus maripaludis chaperonin (MmCpn), sequence (Q6LX38 1-543): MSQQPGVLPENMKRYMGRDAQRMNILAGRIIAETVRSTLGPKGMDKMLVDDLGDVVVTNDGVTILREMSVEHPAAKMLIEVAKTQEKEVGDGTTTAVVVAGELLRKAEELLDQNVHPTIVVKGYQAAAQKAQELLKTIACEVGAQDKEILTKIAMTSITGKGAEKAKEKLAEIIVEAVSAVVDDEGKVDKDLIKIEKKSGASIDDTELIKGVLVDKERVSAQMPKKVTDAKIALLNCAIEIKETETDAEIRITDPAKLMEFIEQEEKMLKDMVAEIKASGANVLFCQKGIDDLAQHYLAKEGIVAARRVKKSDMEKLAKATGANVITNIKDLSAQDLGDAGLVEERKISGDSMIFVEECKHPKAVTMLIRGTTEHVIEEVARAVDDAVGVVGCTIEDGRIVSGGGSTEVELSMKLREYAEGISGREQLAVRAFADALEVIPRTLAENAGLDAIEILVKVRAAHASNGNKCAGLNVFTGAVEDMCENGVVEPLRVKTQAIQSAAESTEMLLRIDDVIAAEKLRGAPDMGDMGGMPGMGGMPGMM
Peptidyl-prolyl cis-trans isomerase NIMA-interacting 1 (Homo sapiens), sequence (Q13526 whole entry, looked up): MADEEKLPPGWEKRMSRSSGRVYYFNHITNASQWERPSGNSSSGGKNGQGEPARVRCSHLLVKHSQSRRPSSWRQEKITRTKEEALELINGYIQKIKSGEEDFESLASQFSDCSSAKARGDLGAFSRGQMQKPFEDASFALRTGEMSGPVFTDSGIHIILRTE
phosphoglycerate mutase (Leishmania major), sequence (Q4Q090 1-553): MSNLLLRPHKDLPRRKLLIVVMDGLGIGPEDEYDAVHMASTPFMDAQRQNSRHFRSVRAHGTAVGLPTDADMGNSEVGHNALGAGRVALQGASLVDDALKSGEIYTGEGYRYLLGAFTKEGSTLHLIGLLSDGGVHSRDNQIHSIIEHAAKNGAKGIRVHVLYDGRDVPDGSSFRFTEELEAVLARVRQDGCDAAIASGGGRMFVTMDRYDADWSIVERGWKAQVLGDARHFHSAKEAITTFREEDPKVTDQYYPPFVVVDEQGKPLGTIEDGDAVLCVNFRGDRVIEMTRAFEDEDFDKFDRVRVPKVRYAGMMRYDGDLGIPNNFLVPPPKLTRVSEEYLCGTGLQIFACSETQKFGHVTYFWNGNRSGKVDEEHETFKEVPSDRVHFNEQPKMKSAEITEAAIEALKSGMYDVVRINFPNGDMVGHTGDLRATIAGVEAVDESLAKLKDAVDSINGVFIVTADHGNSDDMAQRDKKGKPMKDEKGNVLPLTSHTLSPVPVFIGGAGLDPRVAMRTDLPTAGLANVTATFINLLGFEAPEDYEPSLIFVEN
Phosphoglycerate kinase, glycosomal (Trypanosoma brucei brucei), sequence (P07378 whole entry, looked up): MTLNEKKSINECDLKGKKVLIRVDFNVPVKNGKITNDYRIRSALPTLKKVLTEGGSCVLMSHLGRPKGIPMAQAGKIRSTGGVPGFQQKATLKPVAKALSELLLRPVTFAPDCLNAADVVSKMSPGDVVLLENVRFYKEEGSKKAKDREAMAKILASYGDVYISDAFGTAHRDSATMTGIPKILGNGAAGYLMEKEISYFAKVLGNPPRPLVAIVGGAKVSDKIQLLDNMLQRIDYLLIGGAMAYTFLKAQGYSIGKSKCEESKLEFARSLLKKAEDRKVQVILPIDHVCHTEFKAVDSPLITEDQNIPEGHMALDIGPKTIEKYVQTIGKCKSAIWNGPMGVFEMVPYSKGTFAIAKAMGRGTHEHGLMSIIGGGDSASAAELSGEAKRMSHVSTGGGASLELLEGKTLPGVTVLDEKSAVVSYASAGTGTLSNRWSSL
D(1A) dopamine receptor (Homo sapiens), sequence (P21728 whole entry, looked up): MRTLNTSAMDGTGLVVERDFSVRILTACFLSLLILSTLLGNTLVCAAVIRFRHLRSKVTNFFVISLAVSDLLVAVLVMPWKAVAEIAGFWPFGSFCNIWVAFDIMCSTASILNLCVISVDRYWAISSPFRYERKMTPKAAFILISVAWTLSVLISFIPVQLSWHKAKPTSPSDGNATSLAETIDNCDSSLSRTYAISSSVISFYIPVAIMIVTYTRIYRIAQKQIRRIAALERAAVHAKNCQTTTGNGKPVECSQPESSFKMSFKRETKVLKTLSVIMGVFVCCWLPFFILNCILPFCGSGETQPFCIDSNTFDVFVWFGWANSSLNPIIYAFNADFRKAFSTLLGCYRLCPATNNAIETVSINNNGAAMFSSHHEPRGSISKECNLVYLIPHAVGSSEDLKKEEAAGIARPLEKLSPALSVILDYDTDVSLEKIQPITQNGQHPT
Ubiquitin carboxyl-terminal hydrolase 1 (Homo sapiens), sequence (O94782 whole entry, looked up): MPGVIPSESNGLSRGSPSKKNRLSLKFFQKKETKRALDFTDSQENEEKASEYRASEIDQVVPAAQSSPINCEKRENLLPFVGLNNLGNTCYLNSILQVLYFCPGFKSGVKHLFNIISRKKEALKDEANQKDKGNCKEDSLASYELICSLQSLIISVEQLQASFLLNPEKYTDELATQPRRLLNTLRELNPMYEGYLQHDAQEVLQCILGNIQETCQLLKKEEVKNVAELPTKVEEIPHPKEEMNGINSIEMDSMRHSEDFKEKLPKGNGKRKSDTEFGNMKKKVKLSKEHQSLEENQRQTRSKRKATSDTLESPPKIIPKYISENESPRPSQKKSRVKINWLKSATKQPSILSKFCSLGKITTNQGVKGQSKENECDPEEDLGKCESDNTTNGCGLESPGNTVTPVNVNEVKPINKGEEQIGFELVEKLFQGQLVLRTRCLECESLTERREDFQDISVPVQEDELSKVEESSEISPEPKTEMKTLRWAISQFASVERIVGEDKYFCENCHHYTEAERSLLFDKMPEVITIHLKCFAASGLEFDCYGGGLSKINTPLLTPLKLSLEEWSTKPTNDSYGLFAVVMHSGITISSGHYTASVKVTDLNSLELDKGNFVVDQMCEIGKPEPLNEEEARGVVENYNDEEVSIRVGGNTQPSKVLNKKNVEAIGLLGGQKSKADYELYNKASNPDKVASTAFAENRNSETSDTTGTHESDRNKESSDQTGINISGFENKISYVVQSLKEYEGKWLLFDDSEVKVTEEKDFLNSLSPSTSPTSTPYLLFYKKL
Thyrotropin receptor (Homo sapiens), sequence (P16473 whole entry, looked up): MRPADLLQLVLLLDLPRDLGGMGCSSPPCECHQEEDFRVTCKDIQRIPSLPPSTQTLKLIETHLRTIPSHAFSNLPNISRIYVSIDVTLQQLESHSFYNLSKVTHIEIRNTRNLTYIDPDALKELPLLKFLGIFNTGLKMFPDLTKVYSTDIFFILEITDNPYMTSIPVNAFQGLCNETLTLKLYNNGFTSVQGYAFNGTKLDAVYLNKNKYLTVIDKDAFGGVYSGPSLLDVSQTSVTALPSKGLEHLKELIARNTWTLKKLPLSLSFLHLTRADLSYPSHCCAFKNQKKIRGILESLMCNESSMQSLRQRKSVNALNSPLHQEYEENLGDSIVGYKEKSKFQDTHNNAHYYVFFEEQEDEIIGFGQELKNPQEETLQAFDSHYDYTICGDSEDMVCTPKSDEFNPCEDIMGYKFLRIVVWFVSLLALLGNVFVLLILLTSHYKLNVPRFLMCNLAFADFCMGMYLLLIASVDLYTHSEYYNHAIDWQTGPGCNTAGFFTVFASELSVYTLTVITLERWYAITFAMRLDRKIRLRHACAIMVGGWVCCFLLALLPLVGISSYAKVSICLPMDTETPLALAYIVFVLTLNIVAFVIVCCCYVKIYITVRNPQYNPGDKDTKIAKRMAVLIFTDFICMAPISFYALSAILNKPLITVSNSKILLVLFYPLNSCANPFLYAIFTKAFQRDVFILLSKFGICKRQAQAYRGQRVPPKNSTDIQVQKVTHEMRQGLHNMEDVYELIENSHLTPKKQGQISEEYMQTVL
Thyrotropin-releasing hormone receptor (Homo sapiens), sequence (P34981 whole entry, looked up): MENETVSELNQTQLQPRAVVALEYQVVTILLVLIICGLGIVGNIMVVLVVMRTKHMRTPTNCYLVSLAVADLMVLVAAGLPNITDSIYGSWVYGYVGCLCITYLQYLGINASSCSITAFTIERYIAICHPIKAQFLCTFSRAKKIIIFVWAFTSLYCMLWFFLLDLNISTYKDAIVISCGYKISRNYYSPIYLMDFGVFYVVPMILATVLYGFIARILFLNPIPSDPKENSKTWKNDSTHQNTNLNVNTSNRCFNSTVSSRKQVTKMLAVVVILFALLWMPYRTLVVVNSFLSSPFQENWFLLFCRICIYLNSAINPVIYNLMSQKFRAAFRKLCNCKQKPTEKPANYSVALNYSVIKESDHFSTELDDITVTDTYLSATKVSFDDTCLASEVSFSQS

`O=C(O)CCc1nc(-c2ccccc2)c(-c2ccccc2)o1`: the molecule was called inactive in assay [1], in [2], in assay [3], in assay [4], in [5] and in [7]. Besides, the call in assay [9], in [11], in assay [12], in assay [13], in assay [14] and in [15] was inactive. In addition, in assay [16], the result was inactive. Moreover, the Potency entry in assay [6], in assay [8], in assay [17] and in assay [18] was “inactive” in each case. In [10], the activation is -0.125% (inactive).

In the case of `COc1ccccc1N1CCN(CCCNc2cc(=O)n(C)c(=O)n2C)CC1`, the outcome in assay [1], in assay [2], in assay [3], in assay [4], in assay [5] and in assay [7] was inactive. The result in [9], in assay [19], in assay [11], in assay [12], in [13] and in assay [14] was inactive. Besides, the molecule was called inactive in [15], in assay [16] and in assay [20]. Further, the Potency result in assay [6], in assay [8], in assay [17] and in assay [18] was “inactive” throughout. Further, in [10], the activation was -2.81% (inactive). In addition, the viability change in assay [19] was -8.38%.

Consider `O=C(O)c1cc(-c2ccccc2)nc2ccccc12`, for which, in [17], the Potency result was “inactive”.

For `C[N+](C)(C)CC(=O)O`, the molecule was called inactive in assay [1], in assay [4], in assay [5], in assay [9], in [19] and in assay [11]. The molecule was classed as inactive in [14], in assay [15] and in [16]. For the same molecule, the Potency entry in [6] and in assay [18] was “inactive” each time. In addition, in [19], the viability change worked out at 8.76%.

For `Clc1ccc(C(c2ccc(Cl)cc2)n2cc[n+](CC(OCc3ccc(Cl)cc3Cl)c3ccc(Cl)cc3Cl)c2)cc1` (configuration not stated), the molecule was classed as inactive in [1], in assay [4], in assay [5], in [11], in [14] and in assay [15]. Moreover, the outcome in [16] was inactive. Further, in [6], the Potency entry was “inactive”.

Turning to `O=C(O)c1cc(O)c2c(c1)C(=O)c1cccc(O)c1C2=O`, in assay [20], the molecule was called inactive.

For the molecule `CC(=O)O[C@]1(C(C)=O)CC[C@H]2[C@@H]3C=C(Cl)C4=CC(=O)[C@@H]5C[C@@H]5[C@]4(C)[C@H]3CC[C@@]21C`, the call in assay [1], in assay [4], in assay [7], in [9], in [19] and in assay [11] was inactive. Further, the outcome in assay [14], in assay [15] and in [16] was inactive. In addition, the Potency result in assay [6], in [8], in assay [17] and in assay [18] was “inactive” throughout. The viability change in assay [19] was determined as 2.19%.

Turning to `O=C(O)c1c(Cl)c(Cl)c(Cl)c(Cl)c1-c1c2cc(I)c(=O)c(I)c-2oc2c(I)c(O)c(I)cc12`, the molecule was called inactive in assay [7]. The Potency in assay [17] is 20 µM (active).
